# Screen size: about 360,000 compounds; about 3,100 (0.86%) were called active.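 How the source made its calls: active means at least 50% inhibition at 5 µM, scaled per plate between neutral and stimulator controls; inactive means the rest.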 The sample as a whole holds a higher share of actives than the screen did.
# Test: inhibitors of PAF-induced NF-kB signaling, primary screen, cell-based, GFP fluorescence, uHTS (AID 588850);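 further: PAF is a Pseudomonas aeruginosa culture filtrate used as stimulus; plate controls were PAF-stimulated DMSO wells for no effect and unstimulated DMSO wells for full effect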
# Settings: KKLEB NF-kB-GFP reporter, GFP fluorescence overnight, at 5 µM, hits give high values
row,Structure (SMILES),inhibition
1,N=c1ccccn1Cc1ccccc1,14.3% (inactive)
2,CC1=C2C(=O)C3C(CC=C4CC(OC5OC(O)C(O)C(O)C5CO)CCC43C)C2CCC12OC1CC(C)CNC1C2C (stereo unspecified),7.6% (inactive)
3,COc1c(O)ccc2c1-c1c3c(cc4c1C(C2)N(C)CC4)OCO3 (stereo unspecified),-18.7% (inactive)
4,CC12CCC(O)CC1CCC1C2CCC2(C)C(C(=O)CC(O)C(F)(F)F)CCC12 (stereo unspecified),9.6% (inactive)
5,CC(CC(C#N)(c1ccccc1)c1ccccc1)N1CCCCC1 (stereo unspecified),7.8% (inactive)
6,CC(=O)OC1C2(CC3N4C(=O)C5(CO)SSC4(CC31O)C(=O)N5C)OC(C)C(C)(C)C2=O (stereo unspecified),88.5% (active)
7,CCOC(=O)c1cccc(C2=C(CNC(=O)c3ccncc3)[C@H]3CC[C@@H](C2)N3Cc2ccccc2)c1,2.6% (inactive)
8,CCOC(=O)C1(Cc2ccc(Cl)cc2)CCN(C(C)CCn2cccn2)CC1 (stereo unspecified),29.4% (inactive)
9,CN(C)C(=O)Oc1ccc(NC(=O)N2CCOCC2)cc1,-9.2% (inactive)
10,CN1CCc2cc3c(cc2[C@H]1[C@@H]1OC(=O)c2c1ccc1c2OCO1)OCO3,15.1% (inactive)
11,CSCCC(c1nnnn1C(C)(C)C)N1CCC(n2c(=O)[nH]c3ccccc32)CC1 (stereo unspecified),-10.2% (inactive)
12,CCOP(=S)(OCC)SCOC(=O)NCC(=O)OC,-6.4% (inactive)
13,Cc1ccc(-c2nn(CCC#N)cc2C(=O)O)cc1C,13.3% (inactive)
14,O=C1NC(=O)C(Cc2ccccc2)C(=O)N1,-11% (inactive)
15,O=C1NC(=O)N(CCc2ccc(F)cc2)C(=O)/C1=C/C=C/c1ccccc1,101% (active)
16,CC[N+](CC)(CC)CCCCCCCCCC[N+](CC)(CC)CC,9.5% (inactive)
17,CN(C)CCCN=Cc1c(O)n(Cc2ccco2)c(=O)[nH]c1=O,13.6% (inactive)
18,CN(C)CC1Oc2ccccc2OC1(O)c1ccccc1 (stereo unspecified),75.7% (active)
19,O=C(CCC(=O)N1C[C@H]2C[C@@H](C1)c1cccc(=O)n1C2)NCc1ccccc1C(F)(F)F,-6.7% (inactive)
20,O=c1[nH]c2ccccc2n1C1CCN(C(c2ccccc2)c2nnnn2Cc2ccccc2)CC1 (stereo unspecified),85.1% (active)
21,CCC(C)(O)C(=O)OC1C(=O)OC2CC3C(C)=CC(=O)C(O)C3(C)C3C4(O)OCC23C1C(C)C4O (stereo unspecified),91.3% (active)
22,CC(C)(C)c1ccc(OC(=O)N2CCCCC2)cc1,16% (inactive)
23,COC(=O)C1=C(c2cccc(OCc3ccccc3)c2)C[C@@H]2CC[C@H]1N2C(=O)NCc1ccc(Br)cc1,6.2% (inactive)
24,CCCCCCCCCCCCn1ccc(=N)cc1,61.8% (active)
25,O=c1[nH]c2ccccc2n1C1CCN(C(c2ccnc3ccccc23)c2nnnn2Cc2ccccc2)CC1 (stereo unspecified),39.9% (inactive)
26,CC1=C(C(=O)Nc2ccccc2)SCCO1,-0.6% (inactive)
